SMILES strings stand for the structures. Among all 21,000 compounds or so, about 110 (0.52%) were called active. Only a selection was taken, and actives are over-represented in it overall. Unmarked numbers belong to inactive results.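 How the source made its calls: active means most replicate scores above 10, or exactly half above 10 with mean activity above 10; inconclusive means mean activity below 10 while half the replicates exceed 10; inactive means most replicate scores below 10.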

This test is described as follows: inducers of caspase activity in MEF A1-2A-BIM cells, primary screen, A1 inhibitor project, cell-based, CaspaseGlo luminescence (AID 2241).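 Further: effector caspase 3 and 7 activity cleaving a DEVD luciferin substrate.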 The settings on record: caspase-Glo luminescence, 3 h, active compounds read high, percent of clofoctol signal, DMSO as zero, concentration not given here.
In the case of `C[C@H]1CN([C@@H](C)CO)C(=O)c2cc(NS(=O)(=O)c3ccc(F)cc3)ccc2O[C@H]1CN(C)CC1CC1`, the caspase activation was 1.58%. On to `Cc1cc(C)c(N=c2scc(C)n2Cc2ccccc2)c(C)c1`, for which the caspase activation was 0.564%. `Cc1cc(C)n(CCc2nc3c4ccccc4n(Cc4ccc(Cl)cc4)c(=O)n3n2)n1`: the caspase activation is -0.449%. Consider `O=C(c1ccccc1)C(CC(=O)N1CCOCC1)c1ccccc1` (stereo not given), for which the caspase activation is 0.00844%.

For `COc1cc(C2OC(c3ccc(O)c(OC)c3)C(C)(O)C2C)ccc1O` (stereo not given), the caspase activation was 0.0643%.

On to `C[C@H](CO)N1C[C@H](C)[C@H](CN(C)S(=O)(=O)c2cccs2)Oc2ccc(NS(=O)(=O)c3ccccc3)cc2C1=O`, for which the caspase activation is -0.0772%. Regarding `CC(=O)N1N=C(c2ccccc2)OC1c1cccnc1` (stereo not given), the caspase activation is -0.213%. For `O=C(Nc1nccs1)C1CCCN(C(=O)c2cnn(-c3ccccc3)c2-n2cccc2)C1` (stereo not given), the caspase activation was 0.381%.

`COc1ccc(S(=O)(=O)N(C)C[C@@H]2Oc3ccc(NC(=O)Nc4c(C)noc4C)cc3C(=O)N([C@H](C)CO)C[C@@H]2C)cc1`: the caspase activation is -0.0515%.

Turning to `C[C@@H]1CN([C@H](C)CO)C(=O)c2cc(NC(=O)C3CCCCC3)ccc2O[C@@H]1CN(C)CC1CCCCC1`, the caspase activation was 0.287%. For `O=C(Nc1ccc(Cl)cc1)Nc1ccc(N2CCN(c3ncccc3C(F)(F)F)CC2)nc1`, the caspase activation was -0.335%. `O=C(CC1SC(=NC2CC3C=CC2C3)NC1=O)Nc1ccccc1Cl` (stereo not given): the caspase activation is 0.103%. As for `CC1CCN(S(=O)(=O)c2ccc3nc(-c4ccccn4)cc(C(=O)NC4CCCC4)c3c2)CC1`, the caspase activation was -1.16%. With `CCc1ccc(NC(=O)CN(C)S(=O)(=O)c2cc(Br)cnc2N)cc1` the figure was -0.325%; with `FC(F)(F)c1ccnc(Oc2ccc(C3=NCCS3)cc2)c1`, -5.95%. Turning to `CCN1C(=O)c2ccccc2Sc2ccc(NC(=O)N3CCc4ccccc43)cc21`, the caspase activation was -0.754%. With `CCOC(=O)c1c(C)n(O)c2ccc3nonc3c12`, the caspase activation was -0.716%. `CC(=C\c1ccccc1)/C(C)=N/O`: the caspase activation was 0.142%. Regarding `C[C@@H]1CN([C@@H](C)CO)C(=O)c2cc(NC(=O)Cc3ccccc3)ccc2O[C@@H]1CN(C)S(=O)(=O)c1ccccc1`, the caspase activation is 0.193%. For the molecule `NC(=S)c1nc(-c2ccccc2)oc1N`, the caspase activation is -1.84%. In the case of `Nc1c(C(=O)N2CCCCC2)sc2nc3c(cc12)CCC3`, the caspase activation was -1.2%. As to `COc1ccc(OC(=O)c2csc(Cc3c(Cl)cccc3Cl)n2)cc1`, the caspase activation is 1.94%. In the case of `O=C1c2ccccc2C(=O)C1c1cc(=O)[nH]c2c1ccc1ccccc12`, the caspase activation was -0.299%. Consider `C[C@@H]1CN([C@H](C)CO)C(=O)c2cc(NC(=O)c3ccncc3)ccc2O[C@H]1CN(C)Cc1ccc(Oc2ccccc2)cc1`, for which the caspase activation was -0.569%. With `COc1ccc(N/C(N)=N/c2nc(CSc3nc4ccccc4s3)cc(=O)[nH]2)cc1`, the caspase activation was -0.646%. Consider `CCOC(=O)c1cnc2cc(C(F)(F)F)ccc2c1N1CCCCCC1`, for which the caspase activation is 0.00836%.

As to `Cc1ccc(-n2c(C)cc(C=C3C(=O)c4ccccc4C3=O)c2C)cc1`, the caspase activation was -6.47%. For the molecule `C[C@H]1CN([C@@H](C)CO)C(=O)c2cc(NC(=O)C3CC3)ccc2O[C@@H]1CN(C)Cc1ccc(Oc2ccccc2)cc1`, the caspase activation is 0.539%. For the molecule `Cc1ccc2c(c1)N(CCCC(=O)N1CCCCC1)C(=O)CO2`, the caspase activation was -0.335%. For the molecule `Cc1noc(C)c1NC(=O)Nc1ccc2c(c1)C(=O)N([C@@H](C)CO)C[C@@H](C)[C@H](CN(C)Cc1ccc(C(F)(F)F)cc1)O2`, the caspase activation is -0.666%. With `CCCCn1c2ccccc2c2nc3ccccc3nc21` the figure was -1.06%; with `COc1cc(SC)ccc1C(=O)N(C)c1ccccc1`, -0.443%; with `CC(=O)Oc1ccc(C2OCC3C(C)C=C(C)C2C3C)cc1` (stereo not given), 0.946%. With `Cc1ccc(SCC(=O)Nc2nncs2)cc1`, the caspase activation was -1.27%.

As to `C[C@@H]1CN([C@@H](C)CO)C(=O)c2cc(NC(=O)Nc3ccc(F)cc3)ccc2O[C@H]1CN(C)CC1CCCCC1`, the caspase activation was 0.271%. With `Cc1noc(C)c1NC(=O)N(C)C[C@@H]1Oc2ccc(NS(C)(=O)=O)cc2C(=O)N([C@H](C)CO)C[C@@H]1C`, the caspase activation is -0.083%. Consider `Cc1ccc(C(=O)NC(NCc2ccco2)(C(F)(F)F)C(F)(F)F)cc1`, for which the caspase activation is -0.256%. Next, `CCc1nnc(NC(=O)c2cc(S(=O)(=O)N3CCc4ccccc43)cn2C)s1`: 1.26%; `CCOC(=O)c1cc(-c2ccnn2S(=O)(=O)c2ccc(C)cc2)on1`: -0.165%.

In the case of `O=C(Nc1cccc(-c2nc3ccccc3o2)c1)c1cccc(OCc2ccccc2)c1`, the caspase activation was 34% (active).

Take `Cc1ccc(S(=O)(=O)Nc2ccc3oc(C)c(C(=O)NN)c3c2)cc1`: the caspase activation was 0.426%. In the case of `CN(C)c1ccc(/C=C(\C#N)S(=O)(=O)c2ccccc2)cc1C#N`, the caspase activation is 0.997%. For the molecule `CN(CCOC(=O)C1c2ccccc2Oc2ccccc21)Cc1ccccc1`, the caspase activation was 1.21%.

In the case of `CCOC(=O)c1cc(-c2ccccc2)n(-c2ccccc2C)n1`, the caspase activation was -0.391%. Regarding `c1ccc(-c2nc3ccccc3o2)cc1`, the caspase activation was -5.88%.

Consider `C[C@@H]1CN([C@@H](C)CO)C(=O)c2cc(NS(=O)(=O)c3ccccc3)ccc2O[C@H]1CN(C)S(=O)(=O)c1ccc(Cl)cc1`, for which the caspase activation is 0.207%. On to `Cn1c(C(=O)NC2CCCC2)cc2oc3ccccc3c21`, for which the caspase activation is -1.2%. Take `O=C(Nc1ccc(S(=O)(=O)Nc2nccs2)cc1)N1c2ccccc2Sc2ccccc21`: the caspase activation is 0.0197%. Turning to `C[C@@H]1CN([C@H](C)CO)C(=O)c2cc(NC(=O)Cc3ccccc3)ccc2O[C@H]1CN(C)S(=O)(=O)c1cn(C)cn1`, the caspase activation is 0.269%.

With `Cc1ccc(C23CC4CC(CC(CN)(C4)C2)C3)cc1C`, the caspase activation is 4.34%. Take `COc1ccc(NC(=O)Nc2ccc3c(c2)C(=O)N([C@@H](C)CO)C[C@H](C)[C@@H](CN(C)Cc2ccc4c(c2)OCO4)O3)cc1`: the caspase activation is 0.747%. With `O=C(c1cccc(Cl)c1)N(Cc1ccccc1)Cc1ccccc1` the figure was -0.527%; with `COc1cc(C2c3c(cc(OC)c(O)c3OC)CC(CO[C@@H]3O[C@H](CO)[C@@H](O)[C@H](O)[C@H]3O)C2CO)cc(OC)c1O` (stereo not given in full), -0.412%. For the molecule `C[C@@H]1CN([C@@H](C)CO)C(=O)c2cc(NS(=O)(=O)c3ccccc3)ccc2O[C@H]1CN(C)CC1CC1`, the caspase activation is -0.166%. Next, `Cc1sc2nc3n(c(=O)c2c1C)N=C(c1ccc(F)cc1)CS3`: -1.09%; `O=C(NCc1ccc2c(c1)OCO2)c1sc(=S)n2c1[nH]c(=O)c1ccccc12`: -0.669%; `C[C@H]1CN([C@@H](C)CO)C(=O)c2cc(NC(=O)Nc3ccccc3)ccc2O[C@H]1CN(C)C(=O)Nc1ccc(F)cc1`: 0.365%. In the case of `Cc1noc(C)c1NC(=O)N(C)C[C@H]1Oc2ccc(NS(=O)(=O)c3ccc(F)cc3)cc2C(=O)N([C@@H](C)CO)C[C@H]1C`, the caspase activation was 0.124%.

On to `Cc1ccc(-n2c(C)nc3sc4c(c3c2=O)CCC4)cc1`, for which the caspase activation was 0.54%. Consider `CC(C)NC(=O)N(C)C[C@H]1Oc2ccc(N(C)C)cc2C(=O)N([C@@H](C)CO)C[C@H]1C`, for which the caspase activation is 0.193%. In the case of `CCOC(=O)c1cc(=O)c2ccc(OCc3ccccc3)cc2o1`, the caspase activation was -1.74%.

As for `OC(c1nc2ccccc2[nH]1)C(O)C(O)C(O)c1nc2ccccc2[nH]1` (stereo not given), the caspase activation is 0.0552%. Regarding `C[C@H]1O[C@@H](O[C@H]2[C@@H](O)C[C@H](O[C@H]3[C@@H](O)C[C@H](O[C@H]4CC[C@]5(C)C6C[C@@H](O)[C@]7(C)[C@@H](C8=CC(=O)OC8)CC[C@]7(O)C6CC[C@@H]5C4)O[C@@H]3C)O[C@@H]2C)C[C@H](O)[C@@H]1O` (stereo not given in full), the caspase activation was 0.786%. Take `CC(=O)Nc1ccc(S(=O)(=O)CCO)cc1`: the caspase activation is 2.64%. Consider `Cc1nc(C2COc3ccccc3O2)ncc1S(=O)(=O)c1ccc(Cl)cc1` (stereo not given), for which the caspase activation is -0.851%. For the molecule `Cc1ccc(O)c(C(C)(C)C)c1`, the caspase activation was -0.605%. With `CCSc1ccc2nnc(CCNC(=O)c3ccccc3)n2n1`, the caspase activation is 0.0984%. Next, `Cc1cccc(NC(=O)c2ccc(C)c(S(=O)(=O)N3CCCC3)c2)c1`: -5.91%; `O=C(O)CCCC=C(c1ccccc1)c1ccccc1`: -0.527%.

Take `Cc1cccc(N2CCN(C(=O)CCn3c(=S)[nH]c4cc5c(cc4c3=O)OCO5)CC2)c1C`: the caspase activation is -1.1%. Consider `O=C(Cc1ccccc1)N1CCCc2ccccc21`, for which the caspase activation is 1.12%. For the molecule `COc1ccc(-c2nn(C)c3ccccc23)cc1`, the caspase activation was -6.81%. Next, `O=C(Nc1cccc(-c2nc3ccccc3o2)c1)c1ccc(Br)cc1`: 14.9% (active); `CC1=CCC(C(=O)O)(C(=O)NCc2ccccc2)C(c2ccc(Br)cc2)C1` (stereo not given): 0.252%. As to `Cc1nc2ccccn2c1-c1ccnc(SCC(=O)c2ccc(Cl)cc2)n1`, the caspase activation is 2.75%. Turning to `Fc1cc(F)cc(NC(=S)NCCN(C2CCCCC2)C2CCCC2)c1`, the caspase activation was -0.0874%. For `O=C(Nc1ccccc1)Nc1ccc(C2SCCS2)cc1`, the caspase activation is -6.29%.

With `Cc1ccc(S(=O)(=O)c2no[n+]([O-])c2S(=O)(=O)c2ccc(C)cc2)cc1`, the caspase activation is -3.56%. Take `O=C(NCSc1nc2ccccc2s1)c1ccco1`: the caspase activation is 0.614%.

Turning to `Cc1ccccc1-n1c(-c2ccc(Br)cc2)n[nH]c1=S`, the caspase activation is -0.035%.

The values above are taken from PubChem BioAssay AID2241 (Broad Institute, 2010).
